Results from PubChem BioAssay AID1347165 (National Center for Advancing Translational Sciences (NCATS), 2019).
In all, about 220,000 compounds went through this assay and about 5,700 (2.6%) were called active. About 18% were inconclusive and are not listed. Shown is part of a subset that was picked to be rich in actives. Values without a mark were called inactive. Calls come from the whole dose curve; as a rule, active = well fitted inhibition curve with a large enough effect; inconclusive = small, poorly fitted or top-dose-only effect; inactive = no such curve, though single readings can be large or run the other way.

target: Lysine-specific demethylase 5B (Homo sapiens) (UniProt Q9UGL1); assay: Primary screen for KDM5B Histone Demethylases FDH-coupled qHTS; details: FDH-coupled NADH fluorescence (FDH is formaldehyde dehydrogenase); series mostly up to 57.7 µM; activity change, negative = inhibition: at the top concentration; note: nearly all actives have a fitted effect of over 70% in size; for activity change, negative = inhibition: 0% is about no effect
Description: Assay Submitter (PI): Qin Yan, Ph.D. (Yale University) and Xiaodong Cheng, Ph.D. (MD Anderson) This project was funded as part of the NCI NEXT Program and Chemical Biology Consortium (CBC) The histone demethylases, KDM5A and KDM5B catalyze the demethylation of lysine 4 on histone H3 (H3K4me3/2). They are overexpressed in a variety of cancers and have been implicated in cancer cell growth, metastasis, drug resistance, and tumor growth. KDM5A is amplified and overexpressed in breast and gastric cancer; and is translocated in leukemia. While KDM5B is highly expressed in human mammary tumors and breast cancer cell lines, but not in normal adult breast tissue. Moreover, knockdown of KDM5B leads to upregulation of tumor suppressor genes, including BRCA1. The goal of this project is to employ qHTS to identify selective small molecule inhibitors of KDM5A/B demethylase activity to better understand the role of KDM5 in cancer and to develop novel therapies. We employed an FDH-coupled assay previously reported by Sakurai et al. to monitor in vitro KDM5 demethylase activity. Compounds showing dose response inhibition are re-acquired, validated, and tested for non-specific interference with the formaldehyde dehydrogenase (FDH) counterscreen. True inhibitors are validated using an AlphaLisa secondary screen, which employs an H3K4(me2-1)-specific antibody to monitor demethylation of a biotin-tagged H3K4(me3) peptide substrate. Inhibitors are profiled against KDM4A and KDM6A AlphaLisa counterscreens to determine level of demethylase specificity; and against the TruHits counterscreen to eliminate non-specific inhibitory activity on the AlphaLISA detection method. Selective inhibitors identified from the primary and secondary screening are tested in cells using immunofluorescence to monitor global H3K4 tri-methylation as a measure of KDM5A/B inhibition. Early Translation Branch (ETB) National Center for Advancing Translational Sciences (NCATS), Rockville, MD National Institute of Health (NIH), Bethesda, Maryland [1] Sakurai, M et al. A miniaturized screen for inhibitors of Jumonji histone demethylases. Mol Biosyst. 2010 Feb;6(2):357-64. doi: 10.1039/b912993f. Epub 2009 Oct 8.
Materials: 1536-well Black, solid bottom, medium binding assay plate is purchased from Greiner Bio-one. The enzymes (KDM5B) and substrate (H3K4me3/2) are provided by the principal investigators. The buffer for this assay is composed of 50mM HEPES at pH 7.5 with 0.01% Tween-20. FDH coupled Demethylase qHTS protocol: Three microliter enzyme mix (buffer + 200nM KDM5BDeltaAP final concentration) is dispensed into the assay plate using the BioRAPTR Flying Reagent Dispenser (FRD; […]). Compound (at various final concentration) and control solution is pin transferred to the assay plate using the Kalypsys 1536-pin tool apparatus. The assay plate is incubated for 10 min at room temperature followed by addition of 1uL substrate mix (buffer + 100uM ascorbic acid, 50uM ferrous ammonium sulfate, 12.5uM H3K4Me3, 25uM a-ketoglutarate, 0.25 mM NAD+, 0.25 U/mL formaldehyde dehydrogenase using the FRD yielding a total reaction volume of 4 uL. Initial fluorescence (Read1) is detected using the PerkinElmer ViewLux plate reader equipped with 340 nm excitation and 450 nm emission filters. The final fluorescence (Read2) signal is obtained after 30 min of room temperature incubation. Delta RFU is calculated (Read2 - Read1) and is used to generated dose response curves.
Potency is the fitted concentration of half-maximal effect.

Lysine-specific demethylase 5B (Homo sapiens), sequence (Q9UGL1 whole entry, looked up): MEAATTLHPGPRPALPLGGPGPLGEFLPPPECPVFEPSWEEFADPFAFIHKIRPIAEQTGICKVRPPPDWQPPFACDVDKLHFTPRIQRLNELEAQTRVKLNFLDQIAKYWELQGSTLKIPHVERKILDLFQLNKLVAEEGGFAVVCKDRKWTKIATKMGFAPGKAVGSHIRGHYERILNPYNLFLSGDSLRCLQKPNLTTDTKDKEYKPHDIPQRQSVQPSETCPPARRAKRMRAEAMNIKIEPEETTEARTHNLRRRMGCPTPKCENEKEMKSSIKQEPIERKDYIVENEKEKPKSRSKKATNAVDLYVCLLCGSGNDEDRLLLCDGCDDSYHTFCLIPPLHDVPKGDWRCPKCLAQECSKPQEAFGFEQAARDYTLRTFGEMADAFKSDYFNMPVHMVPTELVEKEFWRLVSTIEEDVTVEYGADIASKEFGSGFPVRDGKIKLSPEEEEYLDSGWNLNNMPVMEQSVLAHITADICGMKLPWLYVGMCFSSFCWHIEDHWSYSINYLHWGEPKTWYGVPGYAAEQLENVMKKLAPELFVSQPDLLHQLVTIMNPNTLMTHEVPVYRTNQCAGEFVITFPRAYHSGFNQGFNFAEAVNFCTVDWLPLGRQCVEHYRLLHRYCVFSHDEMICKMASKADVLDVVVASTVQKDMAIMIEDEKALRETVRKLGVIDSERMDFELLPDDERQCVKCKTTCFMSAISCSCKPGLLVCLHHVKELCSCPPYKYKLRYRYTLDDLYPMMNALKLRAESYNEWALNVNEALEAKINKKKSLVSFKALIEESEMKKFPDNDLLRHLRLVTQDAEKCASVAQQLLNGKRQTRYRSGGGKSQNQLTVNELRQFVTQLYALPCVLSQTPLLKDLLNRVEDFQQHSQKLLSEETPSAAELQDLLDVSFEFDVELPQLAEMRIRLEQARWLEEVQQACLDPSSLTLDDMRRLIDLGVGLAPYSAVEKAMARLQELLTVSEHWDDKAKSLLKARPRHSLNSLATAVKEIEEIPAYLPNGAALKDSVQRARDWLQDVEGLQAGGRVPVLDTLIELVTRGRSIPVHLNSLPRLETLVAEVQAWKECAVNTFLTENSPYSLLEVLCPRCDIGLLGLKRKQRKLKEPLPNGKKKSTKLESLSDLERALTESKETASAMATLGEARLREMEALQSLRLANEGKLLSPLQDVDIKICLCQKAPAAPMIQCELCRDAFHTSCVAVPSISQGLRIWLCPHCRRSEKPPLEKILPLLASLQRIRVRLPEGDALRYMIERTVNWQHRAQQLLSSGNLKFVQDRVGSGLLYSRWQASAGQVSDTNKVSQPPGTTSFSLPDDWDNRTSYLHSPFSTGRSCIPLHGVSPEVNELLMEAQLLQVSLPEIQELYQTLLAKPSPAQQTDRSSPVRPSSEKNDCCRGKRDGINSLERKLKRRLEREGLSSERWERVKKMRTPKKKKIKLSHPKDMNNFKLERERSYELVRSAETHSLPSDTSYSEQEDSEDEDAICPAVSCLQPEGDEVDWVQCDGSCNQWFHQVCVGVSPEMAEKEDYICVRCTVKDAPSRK

SMILES | activity change, negative = inhibition | Potency
O=C1CC(c2noc(-c3ccc(F)c(Cl)c3)n2)CN1c1ccc(F)cc1 (stereo unspecified) | -32.5% | 
Cn1nc(CC(=O)Nc2cccc(Cl)c2)c2ccccc2c1=O | -6.18% | 
Cc1cc(NC(=O)CCSc2nnc3c(Cl)cc(C(F)(F)F)cn23)no1 | -3.18% | 
CC(=O)Nc1ccc(C2(C(=O)NCCCN3CCOCC3)CCCCC2)cc1 | -14.7% | 
CC(OC(=O)CCCc1c[nH]c2ccccc12)C(=O)NC(N)=O (stereo unspecified) | -1.4% | 
O=[N+]([O-])c1ccccc1CN1C[C@H](O)C[C@H]1c1nc(-c2ccc(F)cc2)no1 |  | 25.1 µM (active)
CC(C)n1ncc2cc(C(=O)N3CCCCc4ccccc43)cnc21 | 6.87% | 
COc1ccc(-c2ccnc3nc(CC(C)C)nn23)c(F)c1 |  | 28.2 µM (active)
N#Cc1cccc(Cn2c(=O)c3c(ncn3C3CCCC3)n(Cc3ccccc3)c2=O)c1 | 6.91% | 
CC/C(=N\NC(=O)c1ccc(C(C)(C)C)cc1)c1ccccc1 | 23.3% | 
Cc1ccc(-c2nnc3ccc(-c4ccoc4)nn23)nc1 |  | 31.6 µM (active)
COc1ccc(C(=O)Nc2oc3ccc(Cl)cc3c(=O)c2-c2cc(OC)c(OC)c(OC)c2)cc1 | 0.542% | 
Cc1ccc(CNC(=O)c2cc(=O)c3ccc(C)c(C)c3o2)cc1 | 13.1% | 
CCN1CCN(C(c2ccccc2)c2c(O)cc(C)n(CC)c2=O)CC1 (stereo unspecified) | 4.49% | 
Cc1ccccc1CNC(=O)c1ccc2c(c1)CCCC2 | 19% | 
C=CCNC(=O)Nc1cc(NC(=O)Nc2ccccc2)ccc1C | -9.95% | 
O=C(c1cccc(Br)c1)N1CCN(C2=NS(=O)(=O)c3ccccc32)CC1 | 13% | 
CC(=O)Nc1cccc(-c2n[nH]c3c2CC(=O)N(Cc2ccccc2F)C3)c1 | 19% [at 86.2 µM] | 
CCc1cc(CC)n(-c2nc3c(c(=O)n(C)c(=O)n3C)n2C)n1 | 15.4% | 
CN1C[C@@H](NC(=O)c2ccccc2)C[C@H]1c1nc(-c2ccccc2)no1 | -15.2% [at 86.2 µM] | 
CCOc1ccc(C2C(C#N)=C(N)N(N(C)C)C3=C2C(=O)CCC3)cc1 (stereo unspecified) | 8.03% | 
Cn1cc(C(=O)N2CCN(C(=O)Cc3ccccc3)CC2)c2ccccc21 | 10.9% | 
O=C(NC1CCCN(c2cc(-c3ccc(F)cc3)[nH]n2)C1)c1ccc(Br)cc1 (stereo unspecified) | 7.03% | 
N[C@@H]1CC[C@H](C(=O)N2CCN(CCCOc3ccc(F)cc3)CC2)C1 | -4.43% | 
CSc1ccccc1N=Cc1ccc(Cl)c(Cl)c1 | 29.7% | 
O=C(OC1CCOC1=O)c1ccccc1SC1CCOC1=O (stereo unspecified) | -15.3% | 

SMILES | activity change, negative = inhibition | Potency
CN(CCOc1ccccc1Cl)C(=O)c1cc2ccccc2oc1=O | 5.68% | 
O=C(NCc1ccc(F)cc1)c1nc(-c2ccccc2)c2ccccn12 |  | 28.2 µM (active)
CCCn1nc(C(=O)OCC(=O)N2CCc3ccccc32)c2ccccc2c1=O | 24.1% | 
O=c1[nH]c(-c2ccncc2)nc2c1CCN(S(=O)(=O)N1CCCC1)C2 | 2.21% | 
CN(Cc1cccs1)C(=O)Cc1c[nH]c2ccccc12 | 2.68% | 
O=S(=O)(NCCc1csc2nc(-c3ccccc3)nn12)c1cc(Cl)ccc1Cl | 5.42% | 
O=C(NC(=S)NC1CCCCC1)c1ccc(Cl)cc1 | -10.9% | 
COc1ccc(-c2[nH]nc3ncc(-c4ccccc4)nc23)c(C)c1 | -17.3% [at 86.2 µM] | 
CCOc1ccc(C(=O)N2CC(=O)Nc3ccc(C)cc3C2c2ccccc2)cc1 (stereo unspecified) | 14.9% | 
COc1ccc(CN2C[C@H](O)C[C@H]2c2nc(-c3ccc4c(c3)OCO4)no2)c(OC)c1OC | -8.22% | 
COc1ccc(OC2CCN(C(C)=O)CC2)c(C(=O)NCCc2ccccc2OC)c1 |  | 25.1 µM (active)
CCC(C)c1ccc(NC(=S)N2CCCC2)cc1 (stereo unspecified) | -10.6% | 
CCn1ccnc1CN(C)C1CCCN(CCc2ccccc2)C1 (stereo unspecified) | -0.558% | 
COCCN1C(=O)c2cccn2CC1CNC(=O)c1cc2ccccc2[nH]1 (stereo unspecified) |  | 28.2 µM (active)
CC(=O)N[C@H]1CN(c2cncc(C(=O)N3CCCC3)n2)C[C@@H]1C1CC1 |  | 28.2 µM (active)
O=C(NCc1ccc(Cl)nc1)c1cnn2ncccc12 |  | 31.6 µM (active)
NC(=O)c1ccc(NC(=O)C2(Cc3nc4ccccc4s3)CCCCC2)cc1 | -20.3% | 
COc1cc(C(=O)N2CCC(c3ccncc3)CC2)cc(OC)c1OC | -2.26% | 
Cc1cn2nc(C(=O)Nc3ccc(F)cc3C)cc2c(N(C)Cc2ccccc2)n1 |  | 20 µM (active)
O=C(CSc1nccn1Cc1ccc(Cl)cc1)NCc1ccccc1 | -11.1% | 
CN(C)C[C@@H]1CN(c2ncccn2)C[C@H]1NC(=O)Cc1ccccc1Cl |  | 22.4 µM (active)
CCc1noc(-c2cn(C3CCN(C(=O)C4(c5ccccc5)CC4)C3)nn2)n1 (stereo unspecified) | 15% | 
CC(C)(CC(=O)O)CC(=O)N[C@H]1CO[C@H]2[C@@H]1OC[C@@H]2Nc1nccc(-c2ccc3c(c2)OCO3)n1 |  | 28.2 µM (active)
O=C(NCCc1ccc(Cl)cc1)c1ccc2nc(CCc3ccccc3)oc2c1 | -15% | 
NC(Cc1ccccc1)(Cc1ccccc1)C(=O)O | 5.7% | 
